# PubChem BioAssay (Tox21)
# Results filed as inconclusive are left out. A call without a number means that no potency is given here. The source holds several records for some structures; these can differ, active in one and inactive in another. The source made the active and inactive calls. Unless noted, the call rests on the fitted dose curve; in most records, active means well fitted curve in the direction sought with a large enough effect in the repeat runs; inconclusive means weak or mixed curves; inactive means no such curve, though single readings can be large; an effect the other way counts as inactive or inconclusive.
# Legend:
# [1] = qHTS assay to identify small molecule antagonists of the glucocorticoid receptor (GR) signaling pathway - cell viability counter screen (AID 720693); further: nearly all actives have a fitted effect of over 55% in size
# [2] = qHTS assay for identifying genotoxic compounds that show differential cytotoxicity against isogenic chicken DT40 cell lines with known DNA damage response pathways - wild type cell line (AID 743012); further: nearly all actives have a fitted effect of over 60% in size; further: potency means the concentration at half of the fitted maximal effect
# Procedure, shortened: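 Viability by ATP luminescence (CellTiter-Glo, 30 min RT) after 40 h compound treatment at 37 C/5% CO2, using 300 parental DNA repair-proficient DT40 cells per well.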
# [3] = qHTS assay for identifying genotoxic compounds that show differential cytotoxicity against isogenic chicken DT40 cell lines with known DNA damage response pathways - Rad54/Ku70 mutant cell line (AID 743015); further: nearly all actives have a fitted effect of over 60% in size; further: potency means the concentration at half of the fitted maximal effect
# [4] = qHTS assay to identify small molecule antagonists of the androgen receptor (AR) signaling pathway - cell viability counter screen (AID 743033; further: nearly all actives have a fitted effect of over 45% in size)
# [5] = qHTS assay to identify small molecule antagonists of the androgen receptor (AR) signaling pathway using the MDA cell line - cell viability counter screen (AID 743041; further: nearly all actives have a fitted effect of over 45% in size; further: potency means the concentration at half of the fitted maximal effect)
# Procedure, shortened: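 Compound exposure lasted 16 h at 37C in MDA-kb2 AR-luc cells stimulated with R1881. Protease-based CellTiter-Fluor reagent was applied for the final 30 min and fluorescence measured.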
# [6] = qHTS assay to identify small molecule antagonists of the thyroid receptor (TR) signaling pathway - cell viability counter screen (AID 743064); further: nearly all actives have a fitted effect of over 50% in size; further: potency means the concentration at half of the fitted maximal effect
# Procedure, shortened: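 Counter screen for cytotoxicity: compound plus T3 (1 nM final) on GH3.TRE-Luc cells, 23.5 h at 37 °C, then fluorescence viability readout with CellTiter-Fluor.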
# [7] = tested on: thyroid hormone receptor (rat, GH3 cells); experiment: qHTS assay to identify small molecule agonists of the thyroid receptor (TR) signaling pathway (AID 743066; calls by dose curve)
# [8] = biological target: Estrogen receptor (Homo sapiens) (UniProt P03372); experiment: qHTS assay to identify small molecule antagonists of the estrogen receptor alpha (ER-alpha) signaling pathway (AID 743069; active means well fitted curve in the direction sought with a large enough effect in the signal ratio in the repeat runs, not every such curve was filed as active; the % refers to the signal ratio)
# Procedure, shortened: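 In this cell-based reporter format, GripTite HEK293 cells harbouring ER-alpha-UAS-bla were grown overnight with 2% charcoal-stripped FBS, dosed with DMSO-dissolved compounds, then challenged with 17beta-estradiol. After 18 hr at 37C, beta-lactamase activity was detected by FRET fluorescence.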
# [9] = qHTS assay to identify small molecule antagonists of the estrogen receptor alpha (ER-alpha) signaling pathway - cell viability counter screen (AID 743074; calls by dose curve; further: nearly all actives have a fitted effect of over 45% in size)
# [10] = biological target: Estrogen receptor (Homo sapiens) (UniProt P03372); experiment: qHTS assay to identify small molecule agonists of the estrogen receptor alpha (ER-alpha) signaling pathway (AID 743075; calls by dose curve)
# [11] = biological target: Estrogen receptor (Homo sapiens) (UniProt P03372); experiment: qHTS assay to identify small molecule agonists of the estrogen receptor alpha (ER-alpha) signaling pathway using the BG1 cell line (AID 743079); further: nearly all actives have a fitted effect of over 20% in size; further: potency means the concentration at half of the fitted maximal effect
# [12] = qHTS assay to identify small molecule antagonists of the estrogen receptor alpha (ER-alpha) signaling pathway using the BG1 cell line (AID 743080; calls by dose curve;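 further: BG1 cells stimulated with 17beta-estradiol alongside compound; series mostly up to about 70 µM; nearly all actives have a fitted effect of over 25% in size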)
# Procedure, shortened: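 BG1-Luc-4E2 cells (endogenous full-length ER-alpha, 4xERE luciferase) hormone-starved 5 days in charcoal-stripped FBS, plated 4,000/well for 24 h, then compound plus 17beta-estradiol for 21.5 h at 37 C; ONE-Glo luminescence read.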
# [13] = qHTS assay to identify small molecule antagonists of the estrogen receptor alpha (ER-alpha) signaling pathway using the BG1 cell line - cell viability counter screen (AID 743081);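 further: compound given together with 17beta-estradiol as the ER stimulus; series mostly up to about 70 µM; nearly all actives have a fitted effect of over 45% in size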
# Aromatase (Homo sapiens) = Aromatase (Homo sapiens) (UniProt P11511); experiment: qHTS assay to identify aromatase inhibitors (AID 743083); further: series mostly up to about 70 µM; nearly all actives have a fitted effect of over 55% in size
# [14] = qHTS assay to identify small molecule antagonists of the thyroid receptor (TR) signaling pathway (AID 743065); further: nearly all actives have a fitted effect of over 55% in size; further: potency means the concentration at half of the fitted maximal effect
# Procedure, shortened: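 GH3.TRE-Luc rat pituitary cells (two TREs driving luciferase) were dosed with compound, then stimulated with 1 nM T3 (final) for 23.5 h at 37 C. ONE-Glo luminescence was the read-out, with CellTiter-Fluor fluorescence as the cytotoxicity counter-screen.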
# [15] = biological target: Androgen receptor (Homo sapiens) (UniProt P10275); experiment: qHTS assay to identify small molecule agonists of the androgen receptor (AR) signaling pathway (AID 743036; active means well fitted activation curve with a large enough effect in the signal ratio in the repeat runs, with a control signal flat, not every such curve was filed as active; the % refers to the signal ratio)
# Procedure, shortened: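 In this Tox21 qHTS, 2,000 HEK293 AR-bla cells per well were incubated with compounds for 16 h at 37C and 5% CO2. Fluorescence intensity was recorded 2 h after adding LiveBLAzer B/G FRET substrate at room temperature.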
# [16] = biological target: Androgen receptor (Homo sapiens) (UniProt P10275); experiment: qHTS assay to identify small molecule agonists of the androgen receptor (AR) signaling pathway using the MDA cell line (AID 743040; further: nearly all actives have a fitted effect of over 20% in size)
# Procedure, shortened: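 Testing was done with the MDA-kb2 AR-luc line, a human breast carcinoma stably transfected with MMTV-luciferase containing AR and GR response elements. Cells were exposed 16 h at 37C before ONE-Glo luminescence detection.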
# [17] = biological target: Androgen receptor (Homo sapiens) (UniProt P10275); experiment: qHTS assay to identify small molecule antagonists of the androgen receptor (AR) signaling pathway using the MDA cell line (AID 743042; further: nearly all actives have a fitted effect of over 55% in size)
# Procedure, shortened: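 MDA-kb2 breast carcinoma cells carrying MMTV-luciferase (AR/GR responsive) were co-treated with compounds and the agonist R1881 for 16 h at 37C. Inhibition read as ONE-Glo luminescence; CellTiter-Fluor fluorescence measured in parallel for cytotoxicity.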
# [18] = qHTS assay for identifying genotoxic compounds that show differential cytotoxicity against isogenic chicken DT40 cell lines with known DNA damage response pathways - Rev3 mutant cell line (AID 743014); further: nearly all actives have a fitted effect of over 55% in size
# [19] = biological target: Androgen receptor (Homo sapiens) (UniProt P10275); experiment: qHTS assay to identify small molecule antagonists of the androgen receptor (AR) signaling pathway (AID 743035; active means well fitted inhibition curve with a large enough effect in the signal ratio in the repeat runs, not every such curve was filed as active; the % refers to the signal ratio)
# Procedure, shortened: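 Antagonist mode: AR-bla HEK293 cells co-treated with test compounds and agonist R1881 for 16 h at 37C, 5% CO2. Beta-lactamase activity read as FRET fluorescence after 2 h room-temperature substrate loading.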
# Aromatase (Homo sapiens), sequence (P11511 whole entry, looked up): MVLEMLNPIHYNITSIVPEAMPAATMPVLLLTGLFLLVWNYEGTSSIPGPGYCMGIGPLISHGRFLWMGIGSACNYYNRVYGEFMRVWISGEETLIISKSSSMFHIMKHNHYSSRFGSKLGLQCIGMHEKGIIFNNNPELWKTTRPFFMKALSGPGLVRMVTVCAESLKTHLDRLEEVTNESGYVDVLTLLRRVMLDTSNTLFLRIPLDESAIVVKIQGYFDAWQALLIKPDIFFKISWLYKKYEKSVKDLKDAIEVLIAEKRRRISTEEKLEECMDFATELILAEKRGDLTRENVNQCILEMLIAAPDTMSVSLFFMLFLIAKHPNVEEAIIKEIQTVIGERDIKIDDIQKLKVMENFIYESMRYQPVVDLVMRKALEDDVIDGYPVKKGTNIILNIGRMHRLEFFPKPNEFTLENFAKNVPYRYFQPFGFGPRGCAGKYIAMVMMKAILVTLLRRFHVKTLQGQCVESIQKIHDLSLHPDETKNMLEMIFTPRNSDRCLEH
# Estrogen receptor (Homo sapiens), sequence (P03372 whole entry, looked up): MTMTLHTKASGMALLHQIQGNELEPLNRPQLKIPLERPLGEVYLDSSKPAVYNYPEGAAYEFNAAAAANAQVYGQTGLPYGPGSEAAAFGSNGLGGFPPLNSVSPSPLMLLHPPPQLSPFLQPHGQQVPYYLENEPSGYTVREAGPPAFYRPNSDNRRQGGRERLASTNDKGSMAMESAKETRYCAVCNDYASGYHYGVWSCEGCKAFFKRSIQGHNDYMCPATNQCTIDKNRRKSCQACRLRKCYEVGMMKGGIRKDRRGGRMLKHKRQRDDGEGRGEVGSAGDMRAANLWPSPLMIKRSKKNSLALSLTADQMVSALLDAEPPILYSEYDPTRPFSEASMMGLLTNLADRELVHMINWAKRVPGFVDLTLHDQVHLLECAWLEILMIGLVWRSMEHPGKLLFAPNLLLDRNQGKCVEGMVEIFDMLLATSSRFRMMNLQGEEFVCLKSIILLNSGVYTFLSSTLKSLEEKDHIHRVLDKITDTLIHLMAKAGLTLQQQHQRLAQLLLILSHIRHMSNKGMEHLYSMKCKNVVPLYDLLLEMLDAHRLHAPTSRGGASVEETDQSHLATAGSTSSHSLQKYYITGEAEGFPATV
# Androgen receptor (Homo sapiens), sequence (P10275 whole entry, looked up): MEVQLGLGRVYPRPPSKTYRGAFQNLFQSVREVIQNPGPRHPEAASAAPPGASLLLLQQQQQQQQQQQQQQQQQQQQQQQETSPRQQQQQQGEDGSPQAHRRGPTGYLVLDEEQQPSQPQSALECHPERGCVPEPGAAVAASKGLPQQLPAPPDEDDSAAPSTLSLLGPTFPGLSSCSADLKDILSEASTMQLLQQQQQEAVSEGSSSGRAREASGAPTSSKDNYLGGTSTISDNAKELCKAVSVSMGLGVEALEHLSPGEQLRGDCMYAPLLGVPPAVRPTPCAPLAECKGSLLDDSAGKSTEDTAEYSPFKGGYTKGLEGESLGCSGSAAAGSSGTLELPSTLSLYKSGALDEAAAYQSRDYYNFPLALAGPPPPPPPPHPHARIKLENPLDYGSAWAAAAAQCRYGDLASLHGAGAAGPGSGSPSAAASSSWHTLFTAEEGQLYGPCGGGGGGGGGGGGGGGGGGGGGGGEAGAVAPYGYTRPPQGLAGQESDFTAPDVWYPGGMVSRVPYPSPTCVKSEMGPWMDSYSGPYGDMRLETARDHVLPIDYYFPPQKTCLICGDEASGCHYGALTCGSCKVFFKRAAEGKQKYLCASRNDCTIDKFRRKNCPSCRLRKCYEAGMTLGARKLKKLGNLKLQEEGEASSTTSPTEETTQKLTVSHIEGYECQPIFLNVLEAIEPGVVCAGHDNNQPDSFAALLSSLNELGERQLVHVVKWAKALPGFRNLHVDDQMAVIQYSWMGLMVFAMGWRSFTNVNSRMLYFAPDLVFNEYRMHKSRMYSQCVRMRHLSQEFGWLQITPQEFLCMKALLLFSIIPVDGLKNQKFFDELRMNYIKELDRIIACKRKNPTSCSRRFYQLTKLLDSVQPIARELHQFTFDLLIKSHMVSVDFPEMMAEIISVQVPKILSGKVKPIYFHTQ
SMILES,outcome [1],Potency [2],Potency [3],Potency [4],Potency [5],Potency [6],outcome [7],outcome [8],outcome [9],outcome [10],Potency [11],Potency [12],outcome [13],Potency (Aromatase (Homo sapiens)),Potency [14],outcome [15],outcome [16],Potency [17],Potency [18],Potency [19]
C=C1CC/C=C(\C)CC[C@@H]2[C@@H]1CC2(C)C,inactive,inactive,inactive,inactive,inactive,inactive,inactive,inactive,inactive,inactive,inactive,inactive,inactive,inactive,,,,,,
NCCN1CCOCC1,inactive,inactive,inactive,inactive,inactive,inactive,inactive,,,,,,inactive,inactive,inactive,,,,,
CCC(C)(CCC(C)C)C(=O)O (configuration not stated),inactive,inactive,inactive,inactive,inactive,inactive,inactive,,inactive,,,,inactive,,inactive,,,,,
CCOC(=O)CC(=O)c1ccccc1,inactive,inactive,inactive,inactive,inactive,inactive,inactive,inactive,inactive,inactive,,inactive,inactive,inactive,inactive,,,,,
CC(=C(CCOC(=O)C(C)C)SSC(CCOC(=O)C(C)C)=C(C)N(C=O)Cc1cnc(C)nc1N)N(C=O)Cc1cnc(C)nc1N,inactive,inactive,inactive,inactive,inactive,inactive,inactive,inactive,inactive,inactive,,inactive,inactive,inactive,,,,,,
CCCOC(OCCC)OCCC,inactive,inactive,inactive,inactive,inactive,inactive,inactive,,inactive,,,,inactive,inactive,inactive,,,,,
CCO[Si](CCCS)(OCC)OCC,inactive,inactive,inactive,inactive,inactive,inactive,inactive,,inactive,,,,inactive,inactive,inactive,,,,,
CC(=O)N[C@@H](CCC(=O)O)C(=O)O,inactive,inactive,inactive,inactive,inactive,inactive,inactive,,inactive,,,,inactive,inactive,inactive,,,,,
CCOC(=O)/C=C/c1ccccc1,inactive,inactive,inactive,inactive,inactive,inactive,inactive,inactive,,inactive,inactive,inactive,inactive,inactive,inactive,,,,,
O=C(NCCN1CCOCC1)c1ccc(Cl)cc1,inactive,inactive,inactive,inactive,inactive,inactive,inactive,,inactive,,,,inactive,inactive,inactive,,,,,
COc1ccc2c(c1OC)C(=O)O[C@@H]2[C@H]1c2c(cc3c(c2OC)OCO3)CCN1C,inactive,inactive,inactive,inactive,inactive,11.9 µM (active),,,inactive,,,,,,,,,,,
C=C(C)C(=O)OCCNC(C)(C)C,inactive,inactive,inactive,inactive,inactive,inactive,,,inactive,,,,inactive,inactive,,,,,,
CN1C(C)(C)CCCC1(C)C,inactive,inactive,inactive,inactive,inactive,inactive,inactive,inactive,inactive,inactive,inactive,inactive,inactive,inactive,,,,,,
CC(=O)NCc1c(I)c(NC(C)=O)c(I)c(C(=O)O)c1I,inactive,inactive,inactive,inactive,inactive,inactive,inactive,inactive,inactive,inactive,13.3 µM (active),inactive,inactive,inactive,inactive,inactive,inactive,inactive,,
COP(=O)(OC)OC(c1ccc(Cl)cc1)P(=O)(OC)OC (configuration not stated),inactive,inactive,inactive,inactive,inactive,inactive,inactive,inactive,inactive,inactive,inactive,inactive,inactive,inactive,inactive,,,,,
Cc1ccccc1N=O,inactive,inactive,inactive,inactive,inactive,inactive,inactive,,inactive,,,,inactive,,inactive,,,,,
BrCCCCCBr,inactive,inactive,inactive,inactive,inactive,inactive,inactive,inactive,,inactive,inactive,inactive,inactive,inactive,inactive,,,,,
O=C(O)c1ccc(Cl)cc1Cl,inactive,inactive,inactive,inactive,inactive,,inactive,inactive,inactive,inactive,,inactive,inactive,inactive,inactive,,,,,
O=P(O)(O)OP(=O)(O)O,inactive,inactive,11.9 µM (active) and inactive,inactive,inactive,inactive,,,inactive,,,,inactive,,,,,,,
O=C1c2cccc3c2[C@H](CCC3)CN1[C@@H]1CN2CCC1CC2,inactive,11.9 µM (active),,,,23.7 µM (active),inactive,,inactive,inactive,inactive,,,inactive,18.8 µM (active),,,,,
CC(CN)CC(C)(C)CCN (configuration not stated),inactive,44.4 µM (active),,inactive,6.27 µM (active),inactive,inactive,,inactive,,,,inactive,inactive,inactive,,,,,

SMILES,outcome [1],Potency [2],Potency [3],Potency [4],Potency [5],Potency [6],outcome [7],outcome [8],outcome [9],outcome [10],Potency [11],Potency [12],outcome [13],Potency (Aromatase (Homo sapiens)),Potency [14],outcome [15],outcome [16],Potency [17],Potency [18],Potency [19]
CCCCNC1CC(C)(C)NC(C)(C)C1,inactive,inactive,,inactive,inactive,,inactive,inactive,inactive,inactive,inactive,inactive,,inactive,,,,,,
COC(=O)CCCCCCCC(=O)OC,inactive,,inactive,inactive,inactive,inactive,inactive,inactive,inactive,inactive,inactive,inactive,inactive,inactive,inactive,,,,inactive,
CC(C)(C)c1n[nH]c(=S)n(N)c1=O,inactive,,inactive,inactive,inactive,inactive,inactive,inactive,inactive,inactive,inactive,inactive,inactive,inactive,inactive,,,,inactive,
CNC(=O)[C@H]1O[C@@H](n2cnc3c(NCc4cc(Cl)ccc4OCc4cc(C)no4)ncnc32)[C@H](O)[C@@H]1N,inactive,,inactive,inactive,inactive,inactive,inactive,inactive,,inactive,inactive,inactive,inactive,inactive,inactive,,inactive,inactive,inactive,inactive
CC(=O)OC(C)OC(=O)C(C)c1ccc(-c2ccccc2)c(F)c1 (configuration not stated),inactive,inactive,,inactive,inactive,inactive,inactive,inactive,inactive,inactive,inactive,inactive,inactive,inactive,inactive,,inactive,inactive,,inactive
O=C1c2ccccc2C(=O)N1CCl,inactive,inactive,,inactive,inactive,inactive,inactive,inactive,inactive,inactive,inactive,inactive,inactive,inactive,inactive,,inactive,inactive,,inactive
CC(C)=CCOC(=O)c1ccccc1,inactive,inactive,inactive,inactive,inactive,,inactive,,inactive,,,,inactive,,inactive,,,,,
CC(=O)Nc1ccc(S(=O)(=O)Cl)cc1,inactive,inactive,,inactive,inactive,inactive,inactive,,inactive,,,,inactive,inactive,inactive,,,,,
COc1cc(N)ccc1C,inactive,inactive,inactive,inactive,inactive,,inactive,,inactive,,,,inactive,,inactive,,,,,
CC[C@H](C)C(=O)O[C@H]1C[C@H](O)C=C2C=C[C@H](C)[C@H](CC[C@@H](O)C[C@@H](O)CC(=O)O)[C@H]21,inactive,inactive,,inactive,inactive,inactive,inactive,inactive,inactive,inactive,inactive,inactive,inactive,inactive,,,,,,
CO[C@@H]1[C@@H](OC(N)=O)[C@@H](O)[C@H](Oc2ccc3c(O)c(NC(=O)c4ccc(O)c(CC=C(C)C)c4)c(=O)oc3c2C)OC1(C)C,inactive,inactive,,inactive,inactive,inactive,inactive,inactive,inactive,inactive,inactive,inactive,inactive,inactive,inactive,,,,,
CC1COc2ccccc2N1 (configuration not stated),inactive,,inactive,inactive,inactive,inactive,inactive,,inactive,,,,inactive,inactive,inactive,,,,inactive,
CC(N)C(=O)OC(C)(C)Cc1ccc(Cl)cc1 (configuration not stated),inactive,21.1 µM (active),,inactive,inactive,,inactive,inactive,inactive,inactive,inactive,inactive,inactive,inactive,,,,,,
O=C1O[C@@H]2[C@@H](O)[C@H](O)O[C@@H]2[C@H]1O,inactive,inactive,,inactive,inactive,inactive,inactive,inactive,inactive,inactive,inactive,inactive,inactive,inactive,inactive,,,,,
CCC(C)NC(N)=O (configuration not stated),inactive,inactive,,inactive,inactive,inactive,inactive,inactive,inactive,inactive,inactive,inactive,inactive,inactive,inactive,inactive,inactive,inactive,,inactive
Cc1ccccc1OCC(O)CO (configuration not stated),inactive,inactive,,inactive,inactive,,inactive,,,,,,inactive,inactive,inactive,,,,,
CCCC/C=C\CCCCCCCCCC=O,inactive,,inactive,inactive,inactive,inactive,inactive,,inactive,,,,inactive,inactive,inactive,,,,inactive,
CC(=O)CCCCn1c(=O)c2c(ncn2C)n(C)c1=O,inactive,inactive,inactive,,inactive,inactive,inactive,inactive,inactive,inactive,inactive,inactive,inactive,inactive,inactive,,,,,
CCNC(=O)C1CC(C)CCC1C(C)C (configuration not stated),inactive,inactive,,inactive,inactive,inactive,inactive,inactive,inactive,inactive,inactive,inactive,inactive,inactive,,,,,,
Nc1cccc(O)c1,inactive,inactive,,inactive,inactive,inactive,inactive,inactive,,inactive,,inactive,inactive,inactive,inactive,,,,,
COc1ccc(OC)c(Cl)c1,inactive,inactive,,inactive,inactive,inactive,inactive,,inactive,,,,inactive,inactive,,,inactive,inactive,,
